# This is one part of a sample in which hits are shown more often than they occur.
# RE007 growth inh: less growth of the S. pombe RE007 Vpr strain; S. pombe RE007 Vpr strain, BacTiter-Glo ATP luminescence, 24 h; Potency, µM (doses to about 92.2 µM), for inactives: top-dose activity change, negative = less growth, most hits filed as inhibitors; 0.21% of 360,000 active; active = well fitted falling curve with a large enough effect; inconclusive = small, poorly fitted or top-dose-only effect; inactive = no such curve, though single readings can be large or run the other way; also: potency is read from the fitted curve at half-maximal effect; % is scaled to controls: 0 for no effect and ±100 for the full control effect; nearly all actives have a fitted effect of over 50% in size
#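 Fission yeast strain RE007, carrying one chromosomally integrated HIV-1 vpr copy, was seeded at OD 0.01 in PMG+AL medium with 23 nL pinned compound. After 24 h at 30 °C and 99% humidity, viability was read by BacTiter-Glo luminescence.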
# TbPYK inhibitor: inhibitors of Trypanosoma brucei pyruvate kinase; TbPYK enzyme, Kinase-Glo Plus ATP luminescence, 45 min; Potency, µM (highest dose often 76.8 µM), for the others: at the top dose activity, negative = inhibition, usual class: inhibitors; 0.12% of 410,000 active; AID 624173; also: potency is read from the fitted curve at half-maximal effect; % is scaled to controls: 0 for no effect and ±100 for the full control effect; nearly all actives have a fitted effect of over 50% in size
#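 Readout: single end-point luminescence (Kinase-Glo Plus, 10 min). Reaction conditions were TbPYK/substrate plus 130 uM ADP, 45 min at RT, pH 7.2 TEA buffer. No-enzyme wells served as controls, and data were normalized before concentration-response fitting.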
# CHX counter: counter-screen for Shiga toxin inhibitors: cycloheximide protein synthesis inhibition; 12% of 300,000 active; cell reporter, cycloheximide protein synthesis inhibition counterscreen; AID 2314; max response, %; in the data active = max response mostly above about 13%, no sharp cut-off; inactive = mostly below about 14%; also: read at 38.3 µM for the half of the compounds with a filed dose; 0% is about no effect
# LmPK inh: blocks Leishmania mexicana pyruvate kinase activity. Q27686. purified LmPK, Kinase-Glo ATP luminescence, 1 h. Potency, µM (doses to about 57.5 µM), inactives show at the highest dose activity change, negative = inhibition, actives largely listed as inhibitors. 0.37% of 290,000 active; also: potency is read from the fitted curve at half-maximal effect; % is scaled to controls: 0 for no effect and ±100 for the full control effect
#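 0.1 nM LmPK, 0.5 mM PEP, 0.1 mM ADP; 50 mM imidazole pH 7.2, 7 mM MgCl2, 50 mM KCl; 1 h RT. Kinase-Glo luminescence readout, normalized to no-enzyme (full inhibition) and uninhibited wells.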
# Giardia FBPA inh: blocks Giardia fructose-bisphosphate aldolase activity; 0.71% of 290,000 active; purified Giardia FBPA; AID 2451; A8B2U2; Potency, µM (series often up to 59.6 µM), without a hit: at the top dose activity, negative = inhibition, usual class: inhibitors; also: potency is read from the fitted curve at half-maximal effect; % is scaled to controls: 0 for no effect and ±100 for the full control effect; nearly all actives have a fitted effect of over 55% in size
# Target sequence (A8B2U2 whole entry, looked up): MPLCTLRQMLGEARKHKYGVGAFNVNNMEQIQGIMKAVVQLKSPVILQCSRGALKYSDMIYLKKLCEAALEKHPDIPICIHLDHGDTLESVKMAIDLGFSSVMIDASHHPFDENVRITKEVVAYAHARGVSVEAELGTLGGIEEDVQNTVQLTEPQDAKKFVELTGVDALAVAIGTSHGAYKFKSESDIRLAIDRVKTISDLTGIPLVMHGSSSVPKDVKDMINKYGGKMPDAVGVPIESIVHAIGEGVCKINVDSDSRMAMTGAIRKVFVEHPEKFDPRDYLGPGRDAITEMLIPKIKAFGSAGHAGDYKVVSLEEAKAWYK
#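 40 nM FBPA preincubated 10 min at RT with compound (up to 57.5 uM final), then substrate plus GAPDH/TPI/NAD/arsenate coupling and diaphorase/resazurin added. Fluorescence read after 20 min at RT, 525/598 nm.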
# Shiga toxin inh: blocks Shiga toxin action in Vero cells | Vero cells, Shiga toxin protein synthesis inhibition reporter | inhibition, % at 38.7 µM | 9.2% of 290,000 active | AID 2315; in the data active = inhibition mostly above about 28%, no sharp cut-off; inactive = mostly below about 43%; also: 0% is about no effect
# Active calls of the source: *; u = inconclusive; x = no result shown; [ ] = dose if it differs, or a comment. Unless noted, calls follow the shape of the dose curve; as a rule, active = well fitted curve in the direction sought with a large enough effect; inconclusive = small, poorly fitted or top-dose-only effect, or another doubt; inactive = no such curve, though single readings can be large; an effect the other way counts as inactive or inconclusive.
SMILES,RE007 growth inh,TbPYK inhibitor,CHX counter,LmPK inh,Giardia FBPA inh,Shiga toxin inh
O=[N+]([O-])c1ccc(N/N=C/c2c[nH]c3ccccc23)cc1,-10%,3%,26*,-7%,0%,61*
CN(CC1CCCCO1)C(=O)c1cc(COc2ccc(F)cc2Cl)on1 (centres undefined),6%,4%,-2,0%,8%,-11
O=C(Nc1ccnn1C1CCN(C2CCCCC2)CC1)c1cccc(F)c1,-1%,5%,-4,-7%,11%,8
CCOc1ccc2c(c1)c(=O)c(C(=O)c1ccccc1)cn2Cc1ccccc1F,x,2%,x,x,x,x
CC(=O)c1sc2nsc(SCCN3CCOCC3)c2c1N,9%,-27%,22,23%,u,28*
CC1CCc2c(sc3nnn(Cc4ccccc4Cl)c(=O)c23)C1 (centres undefined),x,-10%,x,x,x,x
Cc1ccc(C)c(NC(=O)CN2CCN(C3CCCCC3)C(=O)C2=O)c1,x,-1%,x,x,x,x
Cc1occc1C(=O)Nc1ccc(S(N)(=O)=O)cc1,3%,u,8,-20%,-1%,13
Cc1cc(OC(C)C(=O)NCC2CCCO2)cc(C)c1Cl (centres undefined),-10%,2%,-2,1%,x,-1
O=C(Nc1c(C(=O)N2CCN(c3ccccc3)CC2)oc2ccccc12)c1ccco1,x,-1%,x,x,x,x
COc1ccc(/C=C/C(=O)c2ccc(C(=O)/C=C/c3ccc(OC)c(OC)c3)cc2)cc1OC,12%,-5%,28*,-2%,7%,20
N#C/C(=C/c1ccc(N2CCOCC2)o1)C(=O)Nc1ccccc1,2%,-1%,36*,0%,-4%,76*
Cc1ccc(C(=O)NC2CCCCCCC2)c(Cl)c1,-16%,-3%,16*,0%,3%,x
Cc1cc(C(c2nnnn2Cc2ccccc2)N2CCOCC2)c(C)n1-c1ccc2c(c1)OCO2 (centres undefined),1%,-32%,18*,2%,-27%,42*
CNC1C(O)C(OC2C(N)CC(N)C(OC3OC(CN)=CCC3N)C2O)OCC1(C)O (centres undefined),x,7%,x,x,x,x
Cc1ccc(/C=N/OC(=O)c2nn(C)cc2Cl)cc1,-10%,3%,55*,-18%,1%,89*
O=C(/C=C/Nc1ccc(F)cc1)c1cccs1,-21%,-14%,x,x,x,x
CC1=C/C(=N\NC(=S)NCc2ccccc2)CC1,-16%,-1%,26*,0%,2%,56*
CC(=O)Nc1ccc(NC(=O)N2CCOCC2)cc1,10%,3%,x,x,x,x
O=C(N[C@@H](Cc1ccccc1)C(=O)NC1CCCCCC1)c1ccco1,-3%,-4%,53*,-4%,-5%,98*
Cc1nn(-c2ccccc2)c(Cl)c1/C=N/NC(=O)c1ccn[nH]1,1%,-1%,21*,-3%,x,34
CC(C)OCCCNC(=O)CN1C(=O)c2ccccc2Sc2ncccc21,x,3%,x,x,x,x
COc1ccc(-c2noc(-c3cc(C(C)C)[nH]n3)n2)cc1,x,0%,x,x,x,x
COc1ccc(C(CC(=O)Nc2nccs2)n2cccc2)cc1 (centres undefined),3%,-1%,31*,-16%,-1%,150*
Cc1ccc(S(=O)(=O)N/N=C/c2cc([N+](=O)[O-])ccc2O)cc1[N+](=O)[O-],-16%,3%,4,1%,0%,77
SMILES,RE007 growth inh,TbPYK inhibitor,CHX counter,LmPK inh,Giardia FBPA inh,Shiga toxin inh
CN(C)c1ccc(C=Nc2ccccc2C(N)=O)cc1,-26%,-5%,26*,u,-13%,39
O=c1[nH]c(N/N=C/c2ccccc2)nc2ccccc12,-2%,7%,43*,-7%,5%,72*
COC(=O)CC[C@@H](C)[C@H]1CC[C@H]2[C@@H]3CC[C@@H]4C[C@H](O)CC[C@]4(C)[C@H]3C[C@H](O)[C@]12C,x,x,x,x,-9%,x
COc1cccc(C(=O)NC(=S)Nc2cccnc2)c1,-21%,-10%,26*,-12%,u,43*
COc1ccccc1C(=O)NNC1=C(C(=O)C(F)(F)F)CCC1,-20%,6%,17*,0%,1%,84*
CC(=O)N/C(=C\c1cccc([N+](=O)[O-])c1)C(=O)NC1CCCCC1,13%,5%,49*,-4%,15%,61*
Cc1ccc(-c2nc3ncccn3c2Nc2ccc3c(c2)OCCO3)o1,10%,2%,27*,-4%,7%,70*
Cc1ccc2oc(-c3cccc(N)c3)nc2c1,32µM*,-12%,26*,-22%,-9%,58*
Cc1cc(OCc2ccc(C(=O)NN=C3CCCC3)cc2)ccc1Cl,u,-4%,57*,-1%,15%,85*
CCC1SC(=NC(=O)c2ccc(Cl)c(Cl)c2)NC1=O (centres undefined),-16%,7%,20*,2%,0%,43
Cc1ccc(C(=O)Nc2nnc(SCC(=O)N3CCCc4ccccc43)s2)cc1,-7%,-3%,33*,-3%,15%,49*
CC(=O)C1=C(c2cccc([N+](=O)[O-])c2)N(C(C)=O)n2c(C)nnc2S1,-3%,-2%,18*,-25%,1%,12
O=C(NC1CCCCCCC1)c1ccc(Br)o1,-1%,-14%,25*,-1%,-5%,84*
CCCc1ccc(OC(=O)c2sc3ncn(Cc4cccc(F)c4)c(=O)c3c2C)cc1,x,0%,x,x,x,x
CNc1ccccc(-c2ccc3cc4c(cc3n2)OCO4)c1=O,u,0%,66*,-24%,u,59*
O=S(=O)(Nc1ccc(N2CCCCC2)cc1)c1cccs1,-8%,-18%,41*,0%,-1%,60*
COc1cc(N2CCOCC2)ccc1/C=C1\C(=O)NC(=O)N(C2CCCCC2)C1=O,-5%,u,-2,6%,-7%,2
O=C(Nc1ccc2c(c1)OCO2)N1CCN(c2cccc(C(F)(F)F)c2)CC1,23%,-2%,12*,1%,-6%,27*
COc1ccc(C#Cc2c(-c3ccccc3)n(C)c3ccccc23)cc1,9%,2%,x,x,x,x
CCC(=O)c1ccc(OCC(=O)OCC(=O)NCC2CCCO2)cc1 (centres undefined),-5%,0%,19*,-11%,x,20
O=C(Cc1ccc(Br)cc1)N1CCOCC1,-9%,-8%,11*,1%,-15%,23
CCOc1ccc(C(=O)NC2CCCCCCC2)cc1,-4%,-8%,x,x,x,x
CC(C)COc1cccc(C(=O)Nc2ccc(CN3CCOCC3)cc2)c1,-4%,-4%,17,4%,-8%,16
CSc1nncc(-c2ccc(F)c(F)c2)n1,u,5%,5,1%,-5%,29
COc1cccc(C(=O)Nc2ccc(-c3cn4cccnc4n3)cc2)c1OC,x,-1%,x,x,x,x

# Source: PubChem BioAssay (National Center for Advancing Translational Sciences (NCATS))
